Screens from PubChem BioAssay.
Shown are actives, neighbours in structure and some others; about 1.7% of the full set was active somewhere.
PfHsp40 yeast = restores yeast growth despite PfHsp40 toxicity. S. cerevisiae expressing PfHsp40, growth rescue, ATP luminescence. growth rescue, % at 12.5 µM. 340,000 tested, 0.68% active. AID 504582; in the data active = growth rescue above about 28%, passing the limit was not always enough; inconclusive = no clear call, values can overlap the other calls;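 note: yeast W303a lacking pdr1 and pdr3 grown in galactose medium; growth measured after three days at 30 °C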
Mtb hypoxia inh = inhibitors of hypoxia-regulated fluorescent reporter in Mycobacterium tuberculosis; M. tuberculosis hypoxia-regulated fluorescent reporter, fluorescence; fluorescence inhibition, % (no concentration beside the values); 300,000 tested, 0.1% active; in the data active = fluorescence inhibition mostly above about 23%, no sharp cut-off; inactive = mostly below about 17%
Sa RN4220 lethal = S. aureus RN4220 growth inhibition; OD600, 16 h; inhibition, % (concentration not given with the values); 330,000 tested, 0.33% active; in the data active = inhibition above about 85%;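 note: plate controls were untreated cells for no effect and reference antibiotic for full effect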
CCHF vOTU inh = blocks the CCHF virus ovarian tumor domain protease. CCHFV vOTU protease, Pep-AMC fluorescence. inhibition, % at 11.5 µM. 370,000 tested, 0.55% active. AID 651958; in the data active = inhibition above about 30%; note: 0% = vehicle wells with enzyme and 100% = no enzyme wells
Vc quorum ag = induces V. cholerae light production without autoinducers. 350,000 tested, 0.16% active. activation, % at 18.7 µM. AID 588436. V. cholerae BH1578 lux reporter, luminescence, 6 h; in the data active = activation mostly above about 9.7%, no sharp cut-off; inconclusive = no clear call, values can overlap the other calls; inactive = mostly below about 3.7%
ugtP null kill = compounds lethal to S. aureus RN4220 ugtP deletion mutant. OD600 growth, 16 h. growth inhibition, % (concentration not given with the values). 330,000 tested, 0.54% active; in the data active = growth inhibition above about 68%;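 note: plate controls were untreated wells for no effect and antibiotic for full effect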
Starred values were filed as active, the others as inactive; i = inactive; ? = inconclusive; . = not tested or not shown.

SMILES | PfHsp40 yeast | Mtb hypoxia inh | Sa RN4220 lethal | CCHF vOTU inh | Vc quorum ag | ugtP null kill
Fc1ccc(-c2csc(C=Cc3ccc4c(c3)OCO4)n2)cc1 | . | 2 | 7 | . | . | -2
Brc1ccc2[nH]c3c(N4CCc5ccccc5C4)ncnc3c2c1 | . | -4 | 72 | . | . | 97*
Cc1[nH]n(-c2cccc3ccccc23)c(=O)c1/C=N/NC(=O)c1cccc([N+](=O)[O-])c1 | 83* | . | . | 4 | 0 | .
COC(=O)C1=C(C)N(CC2CCCO2)C(=O)/C1=C\c1ccc(O)cc1 (stereo not given) | 0 | . | 1 | 8 | i | 6
CCC(=O)N1CCN(c2ccc(NC(=S)NC(=O)c3cccc([N+](=O)[O-])c3)cc2)CC1 | 1 | 6 | -1 | 1 | 33* | 28
O=C(Cc1ccc(Cl)cc1)NN=Cc1cccs1 | . | 0 | 3 | . | . | 0
Nc1nonc1-n1nnc(C(=O)NN=Cc2ccc(F)cc2)c1-c1cccs1 | . | 2 | 4 | . | . | -1
CCCN(C(=O)c1cccc(S(=O)(=O)N2CCN(Cc3ccccc3)CC2)c1)C1CCS(=O)(=O)C1 (stereo not given) | 0 | 2 | -1 | 3 | i | 1
CCC(C)C1COCCS(=O)(=O)N1Cc1ccc(Cl)cc1Cl (stereo not given) | . | 5 | 4 | . | . | -21
O=C(NN=Cc1cc([N+](=O)[O-])ccc1O)Nc1ccccc1 | . | 7 | 91* | . | . | 71
CCC(C)Sc1ccc(C2C3C(=O)N(CC)C(=O)C3[C@]3(C(=O)OC)CCCCN23)cc1OC (stereo not given in full) | . | 4 | 0 | . | . | -27
Cc1nnc(SCC(=O)NC2CC2)s1 | 0 | 8 | -1 | 3 | i | 3
Cc1c(Cl)sn(-c2ccc(Cl)cc2)c1=O | 23 | . | 101* | 9 | -1 | 101*
N#C/C(=N\Nc1ccc([N+](=O)[O-])cc1)C(N)=S | -2 | . | . | 15 | 0 | .
Cc1cccc2sc(NNC(=O)c3ccc(S(=O)(=O)N4CCc5ccccc5C4)cc3)nc12 | 410* | 4 | -8 | 8 | i | -37
COc1ccc(C(=O)NC(=S)NNC(=O)c2cccc(C)c2)cc1 | . | 5 | 72 | 5 | . | 49
CCCCOC(=O)/C=C/c1ccc(OC(=O)OC)c(OC(=O)OC)c1 | 287* | 1 | 5 | 0 | 0 | 5
CC#CC[N+](C)(C)CCCCCCCCCCCC | -2 | 23 | 100* | 5 | i | 100*
O=C(O)/C=C\C(=O)Nc1ccccc1F | 37* | -11 | 7 | 4 | i | 1
CC1C(OC(=O)CCC(=O)NC(C)(C)CO)O[C@H]2OC3(C)CC[C@H]4[C@H](C)CCC1C24OO3 (stereo not given in full) | 122* | . | . | -8 | 0 | .
CC(=NNc1cccc(C(=O)O)c1)c1ccc(Cl)s1 | . | 6 | 2 | . | . | 10
Cc1nnc(SCC2=C(C(=O)O)N3C(=O)C(NC(=O)Cn4nc(C(F)F)c(Cl)c4C)C3SC2)s1 (stereo not given) | -1 | . | 100* | 7 | 0 | 100*
CCN(CC)C(=O)CSc1nnc2nnc3cc(OC)ccc3n12 | . | 66* | 5 | 4 | -1 | 2
CC(NC(=O)c1nc[nH]c1C(=O)NC(CCCCNC(=O)OC(C)(C)C)C(=O)OC(C)(C)C)c1ccccc1 (stereo not given) | . | 11 | 5 | . | . | 7
COc1ccc(CNC(=O)[C@]2(C)CCC[C@@]3(C)C4CC[C@@]5(C)C[C@]4(CCC32)CC5=O)cc1 (stereo not given in full) | 162* | 15 | 4 | 8 | i | 7
SMILES | PfHsp40 yeast | Mtb hypoxia inh | Sa RN4220 lethal | CCHF vOTU inh | Vc quorum ag | ugtP null kill
C#CCOCCOCCOCCNc1nc(N2CCOCC2)nc(N2CCN(C(=O)C(C(C)CC)n3cc(CCCN=C(N)N)nn3)CC2)n1 (stereo not given) | . | -2 | 0 | . | . | 3
c1ccc(CNc2nc(NCc3ccccc3)c3ccccc3n2)cc1 | -1 | -2 | 92* | . | 1 | 101*
Cc1nc(SCC(=O)NCc2ccc3c(c2)OCO3)nc(C)c1C | 1 | 23* | 5 | 16 | i | 10
O=C(NN=Cc1ccc(OCc2ccccc2)cc1)c1ccncc1 | . | 36* | 6 | . | . | 4
O=C(O)c1cc(NN=C2c3ccccc3-c3ccccc32)ccc1Cl | 138* | . | . | 17 | 0 | .
O=C(O)C(Cc1ccccc1)n1c(=S)[nH]c2ccccc2c1=O (stereo not given) | 0 | 1 | 4 | 7 | 0 | 4
Cc1[nH]c(=O)[nH]c(=O)c1C=NNC(=O)CCc1ccc(OC(C)C)cc1 | . | 4 | 5 | . | . | 9
CCOC(=O)C1CCN(c2c(C(=O)c3ccccc3)cnc3ccc(CC)cc23)CC1 | 1 | 1 | 39 | 7 | 0 | 94*
Cc1nnc(SCC2=C(C(=O)O)N3C(=O)[C@@H](NC(=O)Cn4cnnn4)[C@H]3SC2)s1 | -1 | . | 97* | -1 | 5 | 100*
CCCNC(=O)c1cn(CC)c2cc(N3CCN(C)CC3)c(F)cc2c1=O | 1 | . | 25 | -12 | 0 | 58
O=C(NN=Cc1cccnc1)c1ccc([N+](=O)[O-])cc1 | . | -1 | 5 | . | . | 3
NC(=O)C1=CC(c2csc3ccccc23)CC(OCCCCO)O1 (stereo not given) | . | 11 | 0 | . | . | 0
COc1cc(NC(=O)C2CCCN(c3ncnc4c3nc3n4CCCCC3)C2)cc(OC)c1OC (stereo not given) | 44* | 5 | 8 | 3 | 0 | 3
CCCCN1CCCCC1C(=O)Nc1c(C)cccc1C (stereo not given) | 0 | 4 | 2 | -2 | i | 0
COc1ccc(C)cc1-n1nnnc1SC(C)C(=O)NC1CCCC1 (stereo not given) | 1 | 25* | 0 | -4 | -1 | 5
C#CC[N+](C)(C)CCCCCCCC | 0 | 3 | 7 | 7 | . | 15
O=C(Nc1ccccc1Cl)c1cccs1 | 14 | . | 5 | 9 | -1 | -4
COc1ccc(C(=O)NNC(=S)NC(=O)c2ccc(F)cc2)cc1Br | . | -1 | 81 | -2 | 4 | 85*
Cc1cccc(OCC(=O)NCC(=O)NN=Cc2c(C)[nH]c3ccccc23)c1 | . | 1 | 5 | . | . | 8
O=C(O)c1ccc(-n2nnc3ccccc32)c([N+](=O)[O-])c1 | 0 | 15 | 2 | 13 | i | -3
COc1cccc(OC)c1C(=O)NC(=S)NNC(=O)[C@H]1C[C@@H]1c1ccccc1 | 1 | 4 | 17 | -2 | 2 | -6
COc1ccccc1-c1ccc(SCc2ccc(C)cc2)nn1 | 26* | 14 | 55 | -10 | 0 | 1
Clc1ccccc1C(c1ccccc1)(c1ccccc1)n1ccnc1 | 173* | 19 | 26 | 4 | i | 46
CCN1/C(=C/c2ccc3cccc(C)c3[n+]2CC)Sc2ccccc21 | -1 | . | 100* | 4 | -1 | 100*
COc1ccc(N=Cc2cc(Cc3ccccc3Cl)cc([N+](=O)[O-])c2O)cc1OC | ? | 11 | -3 | . | 1 | -3
CCCCC1NC(=S)N(C2CCCCC2)C1=O (stereo not given) | 3 | 2 | 5 | 3 | 0 | 89*
Cc1[nH]n(-c2ccccc2)c(=O)c1C(c1ccc([N+](=O)[O-])cc1)c1c(C)[nH]n(-c2ccccc2)c1=O | -1 | 12 | 2 | . | i | 6
CC1(C(=O)OCC(=O)Nc2ccc(C(N)=O)cc2)CC1(Cl)Cl (stereo not given) | -1 | 6 | 1 | -7 | i | 2
